Bioassay records as filed in PubChem.
Pf growth 96h: P. falciparum growth inhibition at 96 hours | AID 504834 | P. falciparum luciferase reporter growth, 96 h | Potency, µM (doses to about 28.7 µM), without a hit: top-dose activity change, negative = inhibition, hits mostly inhibitors | 6.9% of 320,000 active; also: potency is read from the fitted curve at half-maximal effect; % is scaled to controls: 0 for no effect and ±100 for the full control effect
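Delayed-death screen, second-generation endpoint: infected erythrocytes, 2% hematocrit, 0.05% parasitemia final; 96 hours at 37 C, 5% CO2; luciferase detection reagent; luminescence decrease equals reduced growth.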
Shiga inhibitor: inhibitors of Shiga toxin in Vero cells; inhibition, % at 38.7 µM; Vero cells, Shiga toxin protein synthesis inhibition reporter; 9.2% of 290,000 active; AID 2315; in the data active = inhibition mostly above about 28%, no sharp cut-off; inactive = mostly below about 43%; also: 0% is about no effect
CHX counter: counter-screen hit for Shiga toxin inhibitors, cycloheximide; AID 2314; 12% of 300,000 active; max response, %; cell reporter, cycloheximide protein synthesis inhibition counterscreen; in the data active = max response mostly above about 13%, no sharp cut-off; inactive = mostly below about 14%; also: read at 38.3 µM for the half of the compounds with a filed dose; 0% is about no effect
HCV inh: HCV inhibition; Huh7.5.1 HCVcc-Cre infection, luciferase reporter, 44 h; Potency, µM (series often up to 41.8 µM), for inactives: at the highest dose activity change, negative = inhibition, hits mostly inhibitors; 3.4% of 340,000 active; also: potency is read from the fitted curve at half-maximal effect; % is scaled to controls: 0 for no effect and ±100 for the full control effect
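Cells (1,000/well) were plated 4 h before compound, then infected with HCVcc-Cre virus (~0.5 moi). After 44 h further culture, infection was read as luciferase luminescence following a 15 min substrate incubation at room temperature.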
Pf growth 48h: P. falciparum growth inhibition at 48 hours (one generation); P. falciparum luciferase growth in erythrocytes, 48 h; AID 504832; 5.9% of 310,000 active; Potency, µM (titrated, usually from 28.7 µM), for the others: at the top dose activity change, negative = inhibition, hits mostly inhibitors; also: potency is read from the fitted curve at half-maximal effect; % is scaled to controls: 0 for no effect and ±100 for the full control effect
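Erythrocytes infected with P. falciparum carrying an integrated firefly luciferase reporter (2% hematocrit, 0.1% parasitemia final) were exposed to compounds in RPMI 1640 with 0.5% Albumax at 37 C, 5% CO2. Growth inhibition was scored as reduced luminescence.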
AMA1 RON2 block: disrupts binding of P. falciparum AMA1 to RON2; AlphaScreen AMA1-biotinylated RON2 peptide binding; Potency, µM (series often up to 58.2 µM), for the others: at the highest dose activity change, negative = inhibition, usual class: inhibitors; 0.2% of 360,000 active; AID 720542;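 also: potency is read from the fitted curve at half-maximal effect; 0% = vehicle wells and -100% = peptide control; nearly all actives have a fitted effect of over 45% in size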
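AMA1 (3D7) with his tag at 25 nM final met compounds first, then biotinylated RON2 peptide at 25 nM; detection used donor plus acceptor beads, 10 µg/mL apiece, read by AlphaScreen after 30 min at room temperature.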
* = called active by the depositor; ? = inconclusive; · = no result shown. A selection: hits, their analogues and other compounds. The true share with any hit is near 21%. Unless noted, calls follow the shape of the dose curve; as a rule, active = well fitted curve in the direction sought with a large enough effect; inconclusive = small, poorly fitted or top-dose-only effect, or another doubt; inactive = no such curve, though single readings can be large; an effect the other way counts as inactive or inconclusive.

SMILES	Pf growth 96h	Shiga inhibitor	CHX counter	HCV inh	Pf growth 48h	AMA1 RON2 block
CCN(CC(=O)NCc1ccncc1)S(=O)(=O)c1ccccc1	-9%	-2	-4	18%	4%	6%
Nc1c(C(=O)Nc2ccccc2)sc2nc(-c3ccco3)ccc12	15%	95*	27*	11µM*	16%	-7%
O=C(CNC(=O)c1ccc(Br)cc1)c1ccccc1	264%	29*	28*	-6%	95%	0%
COC(=O)c1[nH]c2ccccc2c1NC(=O)CN1CCCCCC1	?	-9	-1	?	·	9%
COc1cc(CCC(=O)Nc2nccs2)cc(OC)c1OC	14%	-14	-2	-3%	18%	-5%
COc1ccc(/C=C2\SC(=S)N(CC(=O)NCCO)C2=O)cc1	?	30	21*	4%	32%	4%
O=C1CSC(c2ccccc2[N+](=O)[O-])N1c1ccccc1 (stereo not drawn)	-24%	-6	1	2%	21%	-2%
CCCc1nc2nc(C)c(NS(=O)(=O)c3ccc([N+](=O)[O-])cc3)c(=O)n2[nH]1	2%	-8	-3	-8%	29%	0%
CCOC(=O)CC1(NC(=O)C2CCC(=O)N(CCc3ccc(OC)cc3)C2)CCCCC1 (stereo not drawn)	?	2	29*	11%	?	7%
O=C(Cc1ccc(Cl)c(Cl)c1)Nc1ccc2[nH]c(=O)[nH]c2c1	16%	3	-5	-12%	31%	14%
N#CCCN/N=C(/Cc1nc2ccccc2[nH]1)c1ccc(Cl)cc1	·	67*	30*	-4%	?	·
COc1ccc(-c2oc3ncnc(NCCCN(C)C)c3c2-c2ccc(OC)cc2)cc1	?	4	-4	?	?	-5%
CCOc1cc(C)nc(NCc2ccccc2)n1	?	-8	-5	-2%	·	-4%
O=C(c1ccc(-c2ccc([N+](=O)[O-])cc2)o1)N1CCCC(C(F)(F)F)C1 (stereo not drawn)	4%	·	·	?	9.3µM*	0%
CCCCN1C(=O)C(=Nc2cccc3cnccc23)c2ccccc21	?	-12	-9	?	?	-18%
COc1ccccc1NC(=O)CSc1nnnn1-c1ccc(C(=O)O)cc1	12µM*	-9	-2	27%	38%	7%
COc1ccc(-c2csc(NC(=S)NC(=O)/C=C/c3ccco3)n2)cc1OC	32%	-7	-1	-14%	4%	36%
CC(O)(c1ccccc1)c1nc(-c2cccc(C(F)(F)F)c2)cs1 (stereo not drawn)	·	·	·	·	·	14%
O=C(Nc1ccc(F)c(Cl)c1)C1CC(=O)n2c(nc3ccccc32)N1 (stereo not drawn)	20%	58	5	23%	4.7µM*	10%
CCOC(=O)[C@H]1[C@H]2COc3cc(OC)ccc3[C@@H]2N2C(=O)CN(CCc3c[nH]c4ccccc34)C(=O)[C@@]12C	?	·	·	-11%	7.4µM*	-5%
N#Cc1ccccc1Cn1cc(/C=N/Nc2ccc([N+](=O)[O-])cn2)c2ccccc21	5.2µM*	5	-1	2.5µM*	?	-6%
O=C(CSc1nc2ccccc2[nH]1)Nc1cc(C(F)(F)F)ccc1N1CCOCC1	5.2µM*	-23	-3	?	?	-6%
Cc1cc(C)n2nc(C(=O)Nc3ccc4c(c3)CCC4)nc2n1	-3%	104*	34*	-19%	58%	-12%
O=C1c2ccccc2NC2(CCCCC2)N1c1ccc(O)cc1	30%	29	14*	-9%	36%	-4%
COCCN1CCN(Cc2nc(Cc3ccc(OC)c(OC)c3)no2)CC1	-20%	-4	-3	9%	6%	3%
SMILES	Pf growth 96h	Shiga inhibitor	CHX counter	HCV inh	Pf growth 48h	AMA1 RON2 block
CC(Oc1ccc(Br)cc1)C(=O)Nc1ccc(N2CCOCC2)cc1N1CCOCC1 (stereo not drawn)	10µM*	·	·	?	12µM*	-16%
Clc1cc(CSc2ccccc2)nc(-c2ccccc2)n1	8%	33	22*	18%	0%	110%
COc1ccc(-c2[nH]ncc2/C=C(/C#N)C(=O)NC2CCCCC2)cc1	7.4µM*	-6	6	13µM*	·	?
O=C(CC1C(=O)NCCN1CC1CCCCC1)NCc1ccc(F)cc1F (stereo not drawn)	?	41*	20*	-20%	66%	-5%
COc1ccc2c(c1)CCc1c(C(=O)N(C)c3ccccc3)noc1-2	?	123*	49*	5%	86%	-5%
CCC(C)(C)NC(=O)CN(C(=O)CCC(=O)Nc1nccs1)c1ccc2c(c1)OCCO2	8%	57*	51*	3%	?	-22%
Oc1c(Cl)cc(Cl)cc1/C=C/c1ccc2cccc(O)c2n1	-21%	31	7	?	-29%	61%
O=C(CN(Cc1ccc(Cl)cc1)C(=O)CNS(=O)(=O)c1ccc(F)cc1)NCC1CCCO1 (stereo not drawn)	?	-5	-7	6%	16%	-3%
Cc1nc2cc(NC(=O)Nc3nccs3)ccc2n1C	·	35*	22*	-2%	121%	3%
CC(C)(C)c1cc(C2=CSC3=NCCN23)cc(C(C)(C)C)c1O	4.7µM*	·	-4	5.6µM*	?	-7%
CCOCCc1nnc(NC(=O)C2CC(=O)N(CCc3ccc(F)cc3)C2)s1 (stereo not drawn)	-7%	-1	4	5%	-6%	10%
COc1cc2cc(CN(CCc3cccc(C)c3)C(=S)NCCCN(C)C)c(=O)[nH]c2cc1OC	32%	-9	-2	?	13µM*	-2%
ONC(=Nc1ccccc1Cl)c1c(F)cccc1F	·	·	·	8%	·	0%
Cc1cc(Br)ccc1NC(=O)CN(C)C(=O)COc1cccc2c1OC(C)(C)C2	-22%	·	·	0%	?	104%
Cc1cc2oc(=O)cc(CN3CCC(C)CC3)c2c(C)c1Cl	-7%	-2	12	2%	-5%	10%
O=C(Cc1ccc(Cl)cc1)Nc1cc(Cl)ccn1	·	·	·	?	·	3%
N#C/C(=C(/O)CN1CCCC1)c1nc(-c2ccccc2)cs1	250%	120*	33*	8%	149%	-16%
COC(=O)Cc1[nH]n(-c2nc3ccccc3s2)c(=O)c1C(C)=Nc1ccc(Cl)cc1	159%	70*	39*	-2%	150%	56%
CN(C)c1oc(/C=C/c2cccs2)nc1S(=O)(=O)c1ccccc1	?	-3	1	?	?	-11%
Cc1ccc(/C=C/C(=O)O)cc1S(=O)(=O)Nc1ccc(C(=O)O)cc1	21%	18	1	7%	2%	-11%
CCCCCC(=O)N1C[C@H](O)[C@@H](n2cc(COC(=O)c3ccccc3)nn2)C[C@@H]1c1ccc(Cl)cc1	·	·	·	·	·	-6%
Cc1cnc(NC(=O)COc2ccc3c(c2)CCC3)s1	?	61*	60*	?	241%	16%
CCOC(=O)N1CCN(c2nc(SC)nc3sc4c(c23)CC(C)(C)OC4)CC1	·	3	-1	-11%	3.7µM*	-3%
COc1ccc2nc(-c3ccccc3)[nH]c(=O)c2c1	·	·	·	2.8µM*	·	7%
OC1=C(O)c2nc3cc(F)ccc3nc21	29%	26	-2	18%	28%	?
